We go through 40 compounds from PubChem BioAssay.

Each structure is given as a SMILES string. Measured potencies and affinities stand elsewhere. Active and inactive are the calls of the source.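 Rule for the calls: active = dose-response curve with midpoint inside the tested range, moderate steepness, significant amplitude and little compound fluorescence or bead-attachment interference; inactive = the rest.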

The test deals with GTPase HRas (Homo sapiens) (UniProt P01112). In words: activated Ras mutant GTP binding inhibitors, dose response, biochemical, multiplex bead flow cytometry (AID 1341).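 Note: GST-tagged constitutively activated Ras mutant immobilized on beads and multiplexed with other GTPases.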 The settings on record: bead-based flow cytometry, Bodipy-FL-GTP binding; series mostly up to 100 µM.
Regarding `NC(=O)c1c(NC(=O)c2cnccn2)sc2c1CCCC2`, the compound was classed as inactive.

For the compound `COc1ccc(CC(=O)Nc2ccc(S(=O)(=O)NC(C)C)cc2)cc1`, the outcome was inactive.

With `Cc1cccc(CN2C(=O)N/C(=C/c3ccc(C)s3)C2=O)c1`, the compound was classed as inactive. Turning to `COc1ccc(S(=O)(=O)N2CCOCC2)cc1C(=O)Nc1nc2ccccc2s1`, the result was inactive.

`Cc1n[nH]c(=S)c2nn(-c3cccc(Cl)c3)c(C)c12`: the compound was classed as inactive. Turning to `O=C(O)c1ccc(CNCc2ccc(F)cc2)cc1`, the outcome was inactive.

Take `CCOc1ccc(NC(=S)N=Nc2c(O)[nH]c3ccccc23)cc1`: the outcome was inactive.

Consider `COc1cccc(Nc2c(F)c(F)c(F)c(F)c2C(=O)O)c1`, for which the compound was classed as inactive. In the case of `Oc1c(C(c2ccccn2)N2CCOCC2)ccc2cccnc12` (stereo not given), the call was inactive. Regarding `COc1ccc2c(c1)c(C(=O)O)cn2CCOc1ccccc1C`, the result was inactive. With `Cc1cccc(C)c1CCNc1ncccc1C(=O)O`, the result was inactive. For `Cc1[nH]c2ccccc2c1C(=O)CNc1nccs1`, the call was inactive. As for `CCCCCCCCCCCC(=O)c1c(O)cccc1O`, the compound was classed as inactive. Then `CCOc1ccc(-n2c(C)nc3cc(C(=O)NCc4ccc5c(c4)OCO5)ccc32)cc1`, with “inactive”. To `COc1ccc(S(=O)(=O)N2CCN(CC(=O)Nc3cc(C(F)(F)F)ccc3Cl)CC2)cc1` belongs “inactive”; to `COc1cc(/C=N\NC(=O)CNC(=O)C2COc3ccccc3O2)ccc1O` (stereo not given), “inactive”; to `Cc1cc(C)cc(Nc2cc(C(=O)O)c3ccccc3n2)c1`, “inactive”. On to `Cc1sc2nc3c4ccccc4c(NCc4ccco4)nn3c(=O)c2c1C`, for which the compound was classed as inactive.

With `COc1ccccc1Nc1nc(-c2c(C)nc3ncccn23)cs1`, the call was inactive.

On to `O=C(O)c1cc(C(=O)O)cc(-c2ccc(/C=c3/sc4nc5ccccc5n4c3=O)o2)c1`, for which the result was inactive. For `CC(=O)Nc1cccc(C#CC(=O)c2ccc([N+](=O)[O-])cc2)c1`, the call was inactive. Consider `CC(C)c1nc2oc3c(=O)[nH]cnc3c2c2c1CCC2`, for which the compound was called inactive. In the case of `OCCC1CN(Cc2ccccc2O)CCN1CCc1ccccc1` (stereo not given), the compound was classed as inactive. Take `Cc1ccccc1-n1c(SCc2c(C)noc2C)nnc1-c1cccnc1`: the compound was called inactive. As for `COc1ccc(C2=Nn3c(nnc3-c3ccccn3)SC2)cc1OC`, the call was inactive. As for `C/C(=N\NC(=O)c1ccc(Cl)c(S(=O)(=O)Nc2ccccc2Cl)c1)c1ccncc1`, the compound was called inactive. On to `O=S(=O)(CC(CN1CCOCC1)N1CCOCC1)c1ccccc1` (stereo not given), for which the result was inactive. In the case of `COc1cc(CCNc2ccc3nnc(-c4ccccc4)n3n2)cc(OC)c1OC`, the compound was classed as inactive. `COc1ccc(N(CC(=O)Nc2cccc(C)c2C)S(=O)(=O)c2c(C)n[nH]c2C)cc1`: the compound was called inactive. Turning to `COc1ccc(-c2nn3c(-c4ccccn4)nnc3s2)cc1OC`, the result was inactive. To `O=C(O)C1=C[C@H](c2ccc(C(F)(F)F)cc2)C[C@H](OCc2ccc(CO)cc2)O1` belongs “inactive”.

For the compound `N#CCc1c(C#N)c(N)nc(N2CCN(C=O)CC2)c1C#N`, the result was inactive. Then `Cc1ccc(Nc2cc(C(=O)O)c3ccccc3n2)cc1C`, with “inactive”. Take `Cc1ccc(C2=NN(S(=O)(=O)c3ccccc3)C(c3ccccc3O)C2)cc1` (stereo not given): the result was inactive. To `Cc1ccccc1COc1cccc(C)c1C(=O)O` belongs “inactive”; to `CCn1c(SCC(=O)O)nnc1-c1cc2c(C)nn(-c3ccccc3)c2s1`, “inactive”; to `CCn1c2ccccc2c2nnc(SCC(=O)NCCOC)nc21`, “inactive”. As for `CCOCCCNc1nc(=S)[nH]c2cc(OC)c(OC)cc12`, the compound was called inactive. To `Cc1ccc(-c2c(C(=O)O)c(C(=O)O)c3n2CCC3)cc1` belongs “inactive”; to `Clc1ccc(CN(Cc2ccc(Cl)cc2)c2nn[nH]n2)cc1`, “inactive”.
